# Screens from PubChem BioAssay.
# BAZ2B block – qHTS Assay for Inhibitors of BAZ2B | Potency, µM (doses to about 114 µM), inactives show at the highest dose activity change, negative = inhibition, actives largely listed as inhibitors | actives 4.4% (n = 360,000) | AlphaScreen BAZ2B-H3K14Ac peptide displacement | Bromodomain adjacent to zinc finger domain protein 2B (Homo sapiens), Q9UIF8 | AID 504333, 2011; note: % is set by controls: 0 for no effect and ±100 for the full control effect; nearly all actives have a fitted effect of over 60% in size
#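 Inhibition is scored as reduced AlphaScreen emission. The BAZ2B/b-H3(5-23)K14Ac complex (50 nM each) in PBS pH 7.4, 0.01% Tween-20 meets compound (up to 110 uM) for 30 min at RT before bead addition.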
# JMJD2A Tudor inh – qHTS Assay for Inhibitors of JMJD2A-Tudor Domain; Lysine-specific demethylase 4A (Homo sapiens), O75164; AlphaScreen JMJD2A-Tudor / H3K4me3 peptide binding; Potency, µM (highest dose often 114 µM), without a hit: top-dose activity change, negative = inhibition, hits mostly inhibitors; actives 4.4% (n = 390,000); AID 504339, 2011; note: % is set by controls: 0 for no effect and ±100 for the full control effect; nearly all actives have a fitted effect of over 50% in size
# Target sequence (O75164 whole entry, looked up, the tested form may be a part): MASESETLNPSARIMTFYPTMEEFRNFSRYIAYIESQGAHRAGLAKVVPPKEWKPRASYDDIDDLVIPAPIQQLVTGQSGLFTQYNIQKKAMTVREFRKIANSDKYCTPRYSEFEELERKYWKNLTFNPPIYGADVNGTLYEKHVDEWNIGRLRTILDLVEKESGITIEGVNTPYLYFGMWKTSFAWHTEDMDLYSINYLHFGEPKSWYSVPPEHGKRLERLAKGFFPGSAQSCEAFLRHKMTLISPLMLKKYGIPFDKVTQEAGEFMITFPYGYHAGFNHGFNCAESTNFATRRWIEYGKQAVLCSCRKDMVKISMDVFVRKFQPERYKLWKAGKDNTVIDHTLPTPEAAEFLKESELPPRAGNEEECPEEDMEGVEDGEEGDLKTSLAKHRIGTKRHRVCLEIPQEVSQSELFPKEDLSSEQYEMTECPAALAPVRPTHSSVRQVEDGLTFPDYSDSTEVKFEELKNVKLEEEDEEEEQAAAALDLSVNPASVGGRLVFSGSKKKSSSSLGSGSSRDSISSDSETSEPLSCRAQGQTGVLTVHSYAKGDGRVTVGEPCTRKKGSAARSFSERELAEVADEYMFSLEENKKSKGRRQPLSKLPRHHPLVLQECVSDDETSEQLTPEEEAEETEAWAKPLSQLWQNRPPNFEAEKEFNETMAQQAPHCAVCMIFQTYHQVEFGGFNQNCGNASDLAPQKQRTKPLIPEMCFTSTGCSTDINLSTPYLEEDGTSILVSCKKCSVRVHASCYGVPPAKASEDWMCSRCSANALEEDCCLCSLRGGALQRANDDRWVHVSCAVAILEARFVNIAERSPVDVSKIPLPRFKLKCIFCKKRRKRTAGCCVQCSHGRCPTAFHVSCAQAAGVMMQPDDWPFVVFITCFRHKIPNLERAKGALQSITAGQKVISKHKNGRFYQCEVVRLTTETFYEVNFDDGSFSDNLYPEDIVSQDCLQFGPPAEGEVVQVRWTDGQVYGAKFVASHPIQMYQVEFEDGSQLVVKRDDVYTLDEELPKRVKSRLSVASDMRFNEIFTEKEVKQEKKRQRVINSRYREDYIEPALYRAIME
# VDR inhibitor – Inhibitors of the vitamin D receptor (VDR): qHTS. Vitamin D3 receptor (Homo sapiens), P11473. VDR-SRC2-3 peptide fluorescence polarization, 2 h. Potency, µM, for inactives: max response, negative = inhibition, hits mostly inhibitors. actives 0.93% (n = 400,000). AID 504847, 2011; note: % is set by controls: 0 for no effect and ±100 for the full control effect
#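 Fluorescence polarization assay measuring small-molecule disruption of VDR binding to the coregulator peptide SRC2-3. Compounds were pin-transferred (23 nl) into the reagent mix and incubated 2 h at room temperature before reading.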
# HP1b binding inh – HTS for Inhibitors of HP1-beta Chromodomain Interactions with Methylated Histone Tails; Chromobox protein homolog 1 (Homo sapiens), P83916; AlphaScreen HP1-beta / biotin-H3K9me3 peptide binding; Potency, µM (highest dose often 114 µM), for inactives: top-dose activity change, negative = inhibition, usual class: inhibitors; actives 0.56% (n = 390,000); note: nearly all actives have a fitted effect of over 70% in size
#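 HP1-beta protein (50 nM final) preincubated 30 min at room temperature with biotinylated H3(1-18)K9me3 peptide (50 nM) in PBS pH 7.4, 0.01% Tween-20, then compound added for 30 min. AlphaScreen streptavidin donor/nickel chelate acceptor beads (10 ug/mL final), 30 min dark, luminescence read.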
# PLK1 PBD inh – qHTS for Inhibitors of PLK1-PDB (polo-like kinase 1 - polo-box domain): Primary Screen | Plk1 PBD binding of FITC phosphopeptide, fluorescence polarization | Potency, µM, without a hit: max response, negative = inhibition, usual class: inhibitors | actives 2.8% (n = 360,000) | AID 720504, 2013; note: series mostly up to about 57 µM; % is set by controls: 0 for no effect and ±100 for the full control effect; nearly all actives have a fitted effect of over 65% in size
# G9a inh – qHTS Assay for Inhibitors of Histone Lysine Methyltransferase G9a | G9a H3K9 monomethylation, AlphaScreen, 2 h | Potency, µM (top dose mostly 102 µM), inactives show top-dose activity, negative = inhibition, hits mostly inhibitors | actives 8.8% (n = 350,000) | AID 504332, 2011; note: % is set by controls: 0 for no effect and ±100 for the full control effect; nearly all actives have a fitted effect of over 75% in size
#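 G9a (20 nM) preincubated 15 min RT with compounds, then 500 nM biotinylated H3K9 peptide and 20 uM SAM added; 2 h RT reaction. Monomethyl-H3K9 product detected by AlphaScreen with anti-H3K9me1 antibody, streptavidin donor and anti-rabbit IgG acceptor beads.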
# Active calls of the source: *; ? = inconclusive; / = no result shown; [ ] = dose if it differs, or a comment. An excerpt weighted towards active compounds, which were near 11% of everything screened. Calls come from the whole dose curve; as a rule, active = well fitted curve in the direction sought with a large enough effect; inconclusive = small, poorly fitted or top-dose-only effect, or another doubt; inactive = no such curve, though single readings can be large; an effect the other way counts as inactive or inconclusive. Potency is the fitted concentration of half-maximal effect.
SMILES,BAZ2B block,JMJD2A Tudor inh,VDR inhibitor,HP1b binding inh,PLK1 PBD inh,G9a inh
COCc1nnc(NC(=O)c2cc(C(=O)OC)cc([N+](=O)[O-])c2)s1,1%,9%,1%,23%,-15%,-1%[59 µM]
COC(=O)CN(c1ccc(OC)cc1OC)S(=O)(=O)c1ccccc1[N+](=O)[O-],-17%,-18%,14%,9%,-11%,11µM*
CN(C(=O)CSc1nc2c(c(=O)[nH]1)CCCC2)c1ccccc1,-14%,4%,8%,23%,/,?
COc1ccccc1/C=C1/C(=O)N(c2ccc([N+](=O)[O-])cc2)N=C1C,-36%,?,?,-2%,1.9µM*,?
COC(=O)C/C=N/N=C1/NC(=O)/C(=C/C(=O)O)S1,-33%,50µM*,-12%,90%,-2%,45µM*
O=C(Nc1cccc(Cl)c1)c1cc(S(=O)(=O)N2CCCc3ccccc32)ccc1F,15%,-2%,14%,12%,/,9%[59 µM]
CC(=O)c1ccc(S(=O)(=O)N2CCNCC2)cc1,0%,-25%[11.4 µM],?,21%,15µM*,/
Cc1c(C)c2cc(Cl)c(OC(C)C(=O)NCCN3CCOCC3)cc2oc1=O (stereo not drawn),-3%,?,?,3%,24µM*,56%
Cc1ccc(C)c(Nc2nnc(-c3ccc(C)c(S(=O)(=O)NCC4CCCO4)c3)c3ccccc23)c1 (stereo not drawn),-17%,-11%,-20%,25%,/,-28%[59 µM]
O=C(Cn1nc(-c2ccc(Cl)cc2)ccc1=O)NCC1CCCO1 (stereo not drawn),12%,-16%,2%,6%,-1%,4%
CC(C)c1ccc(Nc2nnc(SCC(=O)Nc3ncc(S(=O)(=O)c4ccc([N+](=O)[O-])cc4)s3)s2)cc1,-20%,-14%,-17%,14%,42µM*,35µM*
CCn1c(-c2cccc(Cl)c2)n[nH]c1=S,7%,7.1µM*,1%,-4%,-10%,6.3µM*
Cc1cc(NC(=O)CCCn2nc(C)c([N+](=O)[O-])c2C)no1,-1%,-10%,-11%,29%,-7%,2%
O=C(CSc1nc2scc(-c3ccccc3)c2c(=O)[nH]1)N1CCCCC1,-27%,-9%,12%,14%,-16%,50µM*
CC1CC2(CCCCC2)N2C(=O)C(=O)c3cccc1c32 (stereo not drawn),?,?,?,?,-29%,71µM*
COc1cccc(OC)c1C(=O)NCCc1ccccc1,/,6%,-5%,41%,-3%,/
C=C(C)CSc1nc2nc(C)c(Br)cc2[nH]1,1%,/,/,/,/,7.1µM*
COc1cc(/C=N/N2CCN(Cc3ccccc3)CC2)cc(OC)c1OC,/,/,/,/,1%,/
COc1ccc(-c2csc(N(CCCN(C)C)C(=O)c3ccc(Br)cc3)n2)cc1,45µM*,-31%,-14%,-14%,4%,9%[0.501 µM]
COc1cc2c(cc1OC)CN(Cc1cc(=O)oc3cc(C)c(Cl)cc13)CC2,-9%,-15%,-15%,30%,-6%,10µM*
COc1ccc(S(=O)(=O)N2CCc3ccccc32)cc1C(=O)Nc1ccc(NC(C)=O)cc1,/,-24%,-25%,16%,-5%,/
CCOc1cc(/C=C2/NC(=O)NC2=O)cc(Br)c1OCc1ccc(C(=O)O)cc1,71µM*,?,-9%,?,?,45µM*
Cc1ccc(C)c(Nc2nc3nonc3nc2Nc2cccc(C)c2C)c1,?,?,2%,19%,/,-49%[59 µM]
Cc1ccccc1NC(=O)CN1C(=O)CSc2ccc(S(=O)(=O)N3CCCC3)cc21,-25%,-12%,0%,17%,-15%,4%
Cc1nnc(SC(C)C(=O)Nc2ccc(Cl)cn2)n1Cc1ccccc1 (stereo not drawn),9%,-6%,-3%,52%,-9%,5%
SMILES,BAZ2B block,JMJD2A Tudor inh,VDR inhibitor,HP1b binding inh,PLK1 PBD inh,G9a inh
CCNS(=O)(=O)c1ccc(CCC(=O)N2CCN(c3ccccc3)CC2)cc1,-20%,-10%,-10%,31%,0%,?
O=C(CSc1nc2ccccc2nc1Cc1ccc(Cl)cc1)N1CCc2ccccc21,5%,-2%,5%,26%[57 µM],/,11%[59 µM]
COc1cc(/C=C2/C(=O)N(c3ccc(Br)cc3)N=C2C)cc([N+](=O)[O-])c1O,-33%,/,/,/,/,79µM*
C/C(=N\NC(=O)c1ccc(OC2OCCOC2Oc2ccc(C(=O)N/N=C(\C)c3ccncc3)cc2)cc1)c1ccncc1 (stereo not drawn),-16%,-33%,4%,-24%,3%,13µM*
C=CCC1=C/C(=C\c2c(N)n3nc(CC(=O)N4CCCC4)sc3nc2=O)C=C(OC)C1=O,79µM*,-2%,3%,42%,-15%,20%[0.0925 µM]
CC(=O)c1ccccc1OCCOCCOc1ccccc1C(C)=O,3%,-4%,-15%,12%,-9%,-44%[59 µM]
CC1COc2ccccc2N1C(=O)c1ccc(Cl)nc1 (stereo not drawn),?,-18%,-14%,19%,-5%,-29%
O=C(NCC(c1cccs1)N1CCOCC1)c1ccccc1NS(=O)(=O)c1cccc([N+](=O)[O-])c1 (stereo not drawn),?,?,-13%,-15%,-16%,6%[59 µM]
COc1ccc(N=Cc2cc(Cc3ccccc3Cl)cc([N+](=O)[O-])c2O)cc1OC,?,?,-4%,-14%,?,40µM*
Oc1ccccc1/C=N/NC(=S)NC1CC2C=CC1C2 (stereo not drawn),28µM*,45µM*,16%,6%,-2%,?
NS(=O)(=O)c1ccc(NC(=O)c2cccc3ccccc23)cc1,?,-4%,-20%,22%,-1%,64%
S=C(NCc1ccccc1)NCc1cccc(CNC(=S)NCc2ccccc2)c1,-36%,?,?,-38%,27µM*,13%[59 µM]
Cc1cc(N2C(=O)C(O)=C(C(=O)c3ccco3)C2c2cccc(Cl)c2)no1 (stereo not drawn),?,-24%,-18%,-1%[57 µM],-18%,-11%[0.0925 µM]
CN1/C(=C\C(=S)NC(=O)c2cccc(Br)c2)C(C)(C)c2ccccc21,10µM*,20µM*,-22%,?,-18%,14µM*
COc1ccccc1NS(=O)(=O)c1cc(NC(=O)c2sccc2C)ccc1N1CCOCC1,-5%,-14%,-12%,15%,-15%,4%[12.7 µM]
CCN(C(=O)COC(=O)c1ccc[nH]c1=O)c1cccc2ccccc12,/,-20%,-16%,-2%,-8%,/
CN1CCN(NC(=O)c2ccc(Cl)s2)CC1,-12%,-8%,-3%,4%,-18%,-29%
CCOc1ccc(S(=O)(=O)Nc2cc3c(C(=O)OC)c(COC)oc3c3ccccc23)cc1,-3%,-19%,-8%,-11%,/,-44%[59 µM]
